Bcl-xL primary – inhibitors of human Bcl-xL. Q07817. GST-Bcl-xL / FITC-Bim BH3 peptide fluorescence polarization. inhibition, % at 10.9 µM. 320,000 tested, 0.7% active. AID 2129;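 active = inhibition above the mean of all tested compounds plus 3 SD, cutoff set per campaign, cut at about 30% in these data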;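 note: inhibitors lower millipolarization by displacing the labeled peptide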
Target sequence (Q07817 whole entry, looked up): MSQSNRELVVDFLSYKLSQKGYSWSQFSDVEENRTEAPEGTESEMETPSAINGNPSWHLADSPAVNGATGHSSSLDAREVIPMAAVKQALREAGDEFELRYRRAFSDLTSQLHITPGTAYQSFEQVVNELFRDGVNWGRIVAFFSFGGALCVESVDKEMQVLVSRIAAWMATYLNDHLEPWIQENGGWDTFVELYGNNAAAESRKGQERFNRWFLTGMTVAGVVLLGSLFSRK
MEX-5 binding – C. elegans MEX-5 TCR-2 RNA binding activity; Q9XUB2; MEX-5/FITC-TCR2 RNA binding, fluorescence polarization; hits give low values; activity score (negative = inhibition of binding), % at 10 µM; 300,000 tested, 0.38% active; AID 1832;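 active = inhibition past about -25% in most replicates, and total fluorescence under double the plate's negative control median, limit read from the data; inconclusive = replicates evenly split on the limit, or fluorescence at least double controls; inactive = too little inhibition in most replicates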
EBV gp42 inh – blocks Epstein-Barr virus glycoprotein 42 binding | Q1HVG2 | Fluorescence polarization binding assay, mP read-out | inhibition, % (tested at 21.74 µM) | 220,000 tested, 0.42% active | AID 1085; in the data active = inhibition above about 50%
Target sequence (Q1HVG2 whole entry, looked up): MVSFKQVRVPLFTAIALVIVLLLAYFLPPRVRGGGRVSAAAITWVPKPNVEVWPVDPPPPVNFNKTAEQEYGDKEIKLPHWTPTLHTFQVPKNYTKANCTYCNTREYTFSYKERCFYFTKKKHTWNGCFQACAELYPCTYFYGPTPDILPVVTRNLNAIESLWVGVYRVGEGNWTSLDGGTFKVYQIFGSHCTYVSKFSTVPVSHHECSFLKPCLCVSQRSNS
MCL1 BIM primary – disrupts human MCL1 binding to BIM-BH3 peptide | Q07820 | GST-MCL1 / FITC-Bim-BH3 fluorescence polarization | inhibition, % at 10.9 µM | 320,000 tested, 0.68% active | AID 2057;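 active = inhibition above the mean inhibition of all tested compounds plus 3 SD, set per campaign, cut at about 40% in these data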;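 note: higher means more loss of mP so more displacement of Bim peptide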
E coli Lon inh – E. coli protease La inhibition; P0A9M0; purified E. coli Lon protease, fluorescence polarization; inhibition, % at 7.94 µM; 360,000 tested, 0.42% active; AID 602123; in the data active = inhibition above about 13%, passing the limit was not always enough
GLD-1 TGE inh – GLD-1-TGE RNA interaction inhibition (C. elegans) | purified GLD-1 + fluorescein TGE RNA, fluorescence polarization | inhibition, % at 5.96 µM | 320,000 tested, 0.44% active;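 active = percent inhibition above a per-plate cutoff, the plate mean of test compounds plus 3 SD, cut at about 30% in these data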
Of the large screens only hits and unclear results are named; the others gave an inactive call. Most compounds without a hit are left out; they make up all but 1.5% or so of the library.

O=c1[nH]c(=O)n2ncnc2[nH]1	none (no result: Bcl-xL primary, MEX-5 binding, EBV gp42 inh, MCL1 BIM primary, GLD-1 TGE inh)
O=C1NC(=O)N(Cc2ccccc2)C1=O	Bcl-xL primary 57, MCL1 BIM primary 53 (no result: EBV gp42 inh)
CSc1ncnc2c1ccn2CC(=O)Nc1ccc(C)c(C)c1	none (no result: MEX-5 binding, EBV gp42 inh)
COc1ccc(C2=CC3=C(Br)C(=O)C(C)(OC(=O)C4CCCC4)C(=O)C3=CO2)cc1 (centres undefined)	Bcl-xL primary 31, MEX-5 binding inconclusive, MCL1 BIM primary 42
CCOc1cc(/C=C2\SC(=Nc3ccc(CC)cc3)NC2=O)ccc1OCC(=O)O	MEX-5 binding -44 (no result: EBV gp42 inh)
CCOC(=O)/C(C#N)=C/c1ccc(-c2ccsc2C(=O)OC)o1	MEX-5 binding -55
CCCCNC(=O)C(CC)(ONc1ccccc1C(F)(F)F)c1ccccc1OC (centres undefined)	none (no result: MEX-5 binding, EBV gp42 inh)
CN(CC(=O)Nc1cccc(F)c1)C(=O)C1CCN(S(=O)(=O)c2ccc3c(c2)OCCO3)CC1	none (no result: EBV gp42 inh)
O=P(c1ccccc1)(c1ccccc1)c1ccc(O)cc1	none (no result: EBV gp42 inh)
CCOc1ccc(N(CC(=O)N2CCOCC2)S(=O)(=O)c2ccc(SC)cc2)cc1	none (no result: EBV gp42 inh)
Cc1ncc(/C=C2\C(=O)Nc3ccccc32)[nH]1	MEX-5 binding -40 (no result: E coli Lon inh)
COc1ccc(C2=CC3=C(Br)C(=O)C(C)(OC(=O)c4ccc(Cl)nc4)C(=O)C3=CO2)cc1 (centres undefined)	MEX-5 binding -30 (no result: E coli Lon inh)
Cc1ccc(C2C(C#N)=C(N)SC(N)=C2C#N)cc1	none (no result: Bcl-xL primary, MEX-5 binding, MCL1 BIM primary, GLD-1 TGE inh)
CCOC(=O)C(=Cc1ccc(-c2ccsc2C(=O)OC)o1)C(=O)OCC	none
N=c1c(S(=O)(=O)c2ccc(Cl)cc2)cc2c(=O)n3ccccc3nc2n1CCN1CCOCC1	none
O=C(CCN1C(=O)C2C3C=CC(C3)C2C1=O)NCCN1CCCc2ccccc21 (centres undefined)	Bcl-xL primary 34
COc1cc(C2CC(C(F)(F)F)n3ncc(C(=O)O)c3N2)cc(OC)c1OC (centres undefined)	EBV gp42 inh 173.2
CN1c2ccccc2C(C)(C)C12C=Nc1c(ccc3ccccc13)O2 (centres undefined)	Bcl-xL primary 34, MCL1 BIM primary 43
C#CCOC(=O)/C(=C/C=C/c1ccccc1)NC(=O)c1ccccc1	EBV gp42 inh 61
O=C(Nc1ccncc1)Nc1ccc(F)cc1F	EBV gp42 inh 73
CCCOc1cc(N(CC)CC)ccc1/C=C(/C#N)c1nc2ccc(C)cc2[nH]1	EBV gp42 inh 92
COc1ccc(C(=O)/C=C/Nc2cccc(O)c2)cc1	Bcl-xL primary 46, MCL1 BIM primary 48
N#Cc1cc(C(=O)c2cc(F)ccc2O)cn(-c2nccs2)c1=O	Bcl-xL primary 38, MEX-5 binding inconclusive
CCN(CC)S(=O)(=O)c1cccc(NC(=O)c2cc(=O)[nH]c3ccccc23)c1	none
Cc1ccc(F)cc1C(=O)N1CCOCC1c1cc(C(=O)NCc2ccccc2)no1 (centres undefined)	none (no result: Bcl-xL primary, MEX-5 binding, EBV gp42 inh, MCL1 BIM primary, GLD-1 TGE inh)
CCOc1ccc(C2C(C(=O)/C=C/c3ccco3)=C(O)C(=O)N2CCN2CCOCC2)cc1OC (centres undefined)	Bcl-xL primary 34
CCC(C)c1ccc(NC(=O)c2cccnc2)cc1 (centres undefined)	none
Cc1ccc(NC(=S)c2ccc3ccccc3n2)c(C)c1	MEX-5 binding -38 (no result: EBV gp42 inh)
Cc1cc(O)ccc1C1(c2ccc(O)cc2C)OC(=O)c2ccccc21	none
COc1ccc(OC)c(NC(=S)NCc2cccs2)c1	none
C[C@@H]1CN([C@@H](C)CO)C(=O)CCCn2nncc2CO[C@@H]1CN(C)S(=O)(=O)c1ccc2ccccc2c1	none (no result: Bcl-xL primary, MEX-5 binding, EBV gp42 inh, MCL1 BIM primary, GLD-1 TGE inh)
COc1ccc(OC)c(N=Cc2c(O)c3ccccc3oc2=O)c1	MEX-5 binding -29 (no result: EBV gp42 inh)
Cc1cc(S(=O)(=O)N2CCOCC2)ccc1OCC(=O)Nc1ccc(F)cc1F	none (no result: EBV gp42 inh)
NC(=O)COC(=O)c1ccc(-c2ccccc2)cc1	none
CCSc1nnc(-c2ccncc2)o1	none
CN(C)c1ccnc2sc(C(=O)c3ccc(Br)cc3)c(N)c12	EBV gp42 inh 73
Cc1nn(-c2ccccc2)c2c1C(c1ccc([N+](=O)[O-])cc1)N1C(=N2)C(=O)Nc2ccccc21 (centres undefined)	none
COc1ccc(Cl)cc1N=Cc1c(O)c2ccccc2oc1=O	none (no result: EBV gp42 inh)
CC(C)CNC(=O)C1Nc2ccccc2C2C=CCC12 (centres undefined)	none (no result: EBV gp42 inh)
C1CCc2nc3c(nc2C1)CCCC3	none
O=[N+]([O-])c1cccc(-c2cn3nc(-c4ccccc4)c(-c4ccccc4)nc3n2)c1	MEX-5 binding -44, EBV gp42 inh 72
COc1ccc2c3c([nH]c2c1)C1CC2C(CC(O)C(OC)C2C(=O)O)CN1CC3 (centres undefined)	Bcl-xL primary 40, MEX-5 binding -35, MCL1 BIM primary 41
COc1ccc(/C=N/Nc2nc3ccccc3s2)cc1O	none (no result: Bcl-xL primary, MCL1 BIM primary, GLD-1 TGE inh)
CCC(C)N1C(=O)/C(=C/c2c(NCCCOC(C)C)nc3c(C)cccn3c2=O)SC1=S (centres undefined)	EBV gp42 inh 130 (no result: MEX-5 binding)
O=C(C(NS(=O)(=O)c1cccs1)c1ccccc1)N1CCN(c2ccccc2)CC1 (centres undefined)	Bcl-xL primary 31
Cc1cccc(C(=O)OCC(=O)N(C)c2ccccc2)c1C	none (no result: EBV gp42 inh)
Cn1c(N)nc2nc(CCc3ccccc3)c(=O)[nH]c2c1=O	Bcl-xL primary 40, MCL1 BIM primary 41 (no result: EBV gp42 inh)
O=C(N/N=C/c1ccc([N+](=O)[O-])o1)c1cc2c(ccc3ccccc32)o1	EBV gp42 inh 60 (no result: Bcl-xL primary, MEX-5 binding, MCL1 BIM primary, GLD-1 TGE inh)
COc1cc(C=C(c2nc3ccccc3s2)c2nc3ccccc3s2)ccc1O	Bcl-xL primary 41, MCL1 BIM primary 43
O=C(NC1CCCCCCC1)c1ccc(Br)cc1	Bcl-xL primary 68, MCL1 BIM primary 52 (no result: EBV gp42 inh)
O=C(COc1ccc(Cl)cc1)Nc1c(-c2cccs2)nc2ccccn12	none
O=C1CCC/C(=N\NC(=O)COc2ccc(Cl)cc2)C1	GLD-1 TGE inh 64
O/C(=C\c1nc2ccccc2[nH]1)c1cccs1	none (no result: EBV gp42 inh)
CCOC(=O)N1CCN(C(=O)c2ccccc2Oc2ccccc2)CC1	EBV gp42 inh 130
COc1cc(/C=C2\SC(=O)N(Cc3ccc(Cl)cc3)C2=O)cc([N+](=O)[O-])c1O	EBV gp42 inh 90 (no result: Bcl-xL primary, MEX-5 binding, MCL1 BIM primary, GLD-1 TGE inh)
CCOC(=O)C(=O)c1c(-c2ccc(C)cc2)nc2ccccn12	Bcl-xL primary 63.1
COc1cc(OC)cc(C(=O)NCC(=O)OCC(=O)Nc2ccc(C)c(S(=O)(=O)N3CCOCC3)c2)c1	none (no result: Bcl-xL primary, MEX-5 binding, EBV gp42 inh, MCL1 BIM primary, GLD-1 TGE inh)
CCOC(=O)C1=C(Cc2ccc(OC)cc2)C(=O)c2ccccc2C1=O	E coli Lon inh 28.4 (no result: Bcl-xL primary, MEX-5 binding, MCL1 BIM primary, GLD-1 TGE inh)
Cc1cccc(NC(=O)CSc2nnc(CSc3nc(C)cc(C)n3)o2)c1	Bcl-xL primary 31

Compound activity from PubChem.
